Here are results for 49 compounds from PubChem BioAssay (Tox21).

Values joined by “and” are separate entries in the source; they are usually repeats but may differ in a detail not shown here. Identical values can stand only once. Inconclusive results are not listed. Unmarked numbers belong to inactive results. Active and inactive are the calls of the source. The call rests on the fitted dose curve; in most records, active means well fitted cell-killing curve with a large enough effect in the repeat runs; inconclusive means weak or mixed curves, or effect the other way; inactive means flat fitted curve, though single readings scatter.

Test [1] can be described thus: cAMP Responsive Elements (CRE) small molecule antagonists, cell-based qHTS assay: qHTS cell viability counter screen (AID 2060913). Further: nearly all actives have a fitted effect of over 40% in size. Particulars: CRE-bla HEK293T viability, CellTiter-Glo luminescence, 5 h; series mostly up to 92.4 µM. The procedure, abridged:
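Viability of NKH477-stimulated (0.25 uM final) CRE-bla HEK293T cells is measured by CellTiter-Glo luminescence following 3 hrs compound exposure at 37 C.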
(Quantitative high-throughput screening tests each substance at several concentrations.)

The nature of test [2]: cAMP Responsive Elements (CRE) small molecule agonists, cell-based qHTS assay: qHTS cell viability counter screen (AID 2060914).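 Further: viability read after 3 h of compound exposure; nearly all actives have a fitted effect of over 50% in size.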 To be noted: CRE-bla HEK293T viability, CellTiter-Glo luminescence, 5 h; series mostly up to 92.4 µM. The gist of the method:
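Cells are seeded and incubated 18 h, treated with compounds in DMSO for 3 h, read for the bla reporter, then given CellTiter-Glo; luminescence is measured after 30 min at room temperature.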
On the % scale 0 is the no-effect control and ±100 the full control effect; potency means the concentration at half of the fitted maximal effect.

Take `CS(C)(=O)=O`: the Potency entry in test [1] and in test [2] was “inactive” in each case.
On to `O=C(O)c1ccccc1OP(=O)(O)O`, for which the Potency result in test [1] and in test [2] was “inactive” throughout.
Consider `Cc1ccc(C(=O)C(=O)O)cc1C`, for which the Potency entry in test [1] and in test [2] was “inactive” in each case.
In the case of `Nc1cccc(S(=O)(=O)O)c1`, the Potency entry in test [1] and in test [2] was “inactive” each time.
With `CC(C)(c1ccccc1)c1ccccc1`, the Potency entry in test [1] and in test [2] was “inactive” throughout.
Take `CC1(C)[C@@H]2CC[C@]3(C2)[C@@H]1C(=O)CCC3(C)C`: the Potency result in test [1] and in test [2] was “inactive” in each case.
As to `CCCCCCCCCCCCCCCCC`, the Potency entry in test [1] and in test [2] was “inactive” in each case.
Regarding `Cc1c(N(C)C)c(=O)n(-c2ccccc2)n1C`, the Potency result in test [1] and in test [2] was “inactive” in each case.
For `CO`, the Potency result in test [1] and in test [2] was “inactive” each time.
Regarding `c1cc(C(c2ccc(OCC3CO3)cc2)c2ccc(OCC3CO3)cc2)ccc1OCC1CO1` (stereo not drawn), the Potency result in test [1] and in test [2] was “inactive” each time.
Regarding `CSc1nnc(C(C)(C)C)c(=O)[nH]1`, the Potency entry in test [1] and in test [2] was “inactive” in each case.
Consider `O=C(O)CCCCCCCCCCCC(=O)O`, for which the Potency result in test [1] and in test [2] was “inactive” each time.
Turning to `CC(c1cc(C(C)(C)C)cc(C(C)(C)C)c1O)c1cc(C(C)(C)C)cc(C(C)(C)C)c1O`, the Potency entry in test [1] and in test [2] was “inactive” in each case.
With `CC(=O)C1C(=O)C=C(C)OC1=O` (stereo not drawn), the Potency entry in test [1] and in test [2] was “inactive” in each case.
Consider `COc1cc(-c2nc(NC(=O)c3cc4cc(C)cc(C)c4n3CC(=O)O)sc2CCC2CCCCC2)c(OC)cc1Cl`, for which the Potency in test [1] and in test [2] was 25 µM (active) throughout.
For the compound `CCCCC(CC)COCCO` (stereo not drawn), the Potency result in test [1] and in test [2] was “inactive” in each case.
`CC(=O)Nc1ccccc1`: the Potency entry in test [1] and in test [2] was “inactive” throughout.
As for `CCCCN(CCN(CCCC)C(=O)N1CCOCC1)C(=O)N1CCOCC1`, the Potency entry in test [1] and in test [2] was “inactive” each time.
For the compound `NC(=O)NS(=O)(=O)c1ccc(Cl)cc1`, the Potency result in test [1] and in test [2] was “inactive” each time.
For the compound `NC(=O)c1ccccc1O`, the Potency result in test [1] and in test [2] was “inactive” throughout.
In the case of `CCOC(=O)CCc1ccccc1`, the Potency entry in test [1] and in test [2] was “inactive” each time.
Take `Cc1ncc(CSSCc2cnc(C)c(O)c2CO)c(CO)c1O`: the Potency entry in test [1] and in test [2] was “inactive” in each case.
Regarding `O=C(O)/C=C/c1ccc(Cn2ccnc2)cc1`, the Potency result in test [1] and in test [2] was “inactive” throughout.
Take `COc1cc2c(cc1OC)-c1cc(=Nc3c(C)cc(C)cc3C)n(C)c(=O)n1CC2`: the Potency entry in test [1] and in test [2] was “inactive” each time.
Take `CCCCCCCCC1CCC(=O)O1` (stereo not drawn): the Potency entry in test [1] and in test [2] was “inactive” each time.
With `CC(=O)OCCC(C)C`, the Potency entry in test [1] and in test [2] was “inactive” throughout.
Take `COCC(C)OC(C)=O` (stereo not drawn): the Potency result in test [1] and in test [2] was “inactive” throughout.
For the compound `CC1CC(OC(=O)c2ccccc2O)CC(C)(C)C1` (stereo not drawn), the Potency entry in test [1] and in test [2] was “inactive” throughout.
`CCCCCCCCCCCl`: the Potency entry in test [1] and in test [2] was “inactive” throughout.
`COCCO`: the Potency entry in test [1] and in test [2] was “inactive” each time.
`CCN=c1cc2oc3cc(NCC)c(C)cc3c(-c3ccccc3C(=O)OCC)c-2cc1C`: the Potency in test [1] is 68.3 µM (active) and 50.8 µM (active); in test [2] it was 68.3 µM (active) and 61.1 µM (active).
Regarding `CCCCC(CC)C(=O)O` (stereo not drawn), the Potency entry in test [1] and in test [2] was “inactive” each time.
Take `O=C1O[C@@H]2[C@@H](O)[C@H](O)O[C@@H]2[C@H]1O`: the Potency result in test [1] and in test [2] was “inactive” each time.
Take `CCCCCCCCCCCCCC[P+](CCCC)(CCCC)CCCC`: the Potency is 60.8 µM (active) and 28.5 µM (active) in test [1]; 60.8 µM (active) and 61.1 µM (active) in test [2].
Take `Cc1ccc(S(=O)(=O)N=C=O)cc1`: the Potency result in test [1] and in test [2] was “inactive” each time.
Turning to `Nc1ccc(S(=O)(=O)Nc2cnc3ccccc3n2)cc1`, the Potency result in test [1] and in test [2] was “inactive” in each case.
Take `CCOc1ccc(NC(=O)OC(C)C)cc1OCC`: the Potency result in test [1] and in test [2] was “inactive” in each case.
With `O=C(OCC1CCC2OC2C1)C1CCC2OC2C1` (stereo not drawn), the Potency entry in test [1] and in test [2] was “inactive” each time.
In the case of `COc1cc(C(C)C)c2c(c1)S(=O)(=O)N(COc1cc(=O)n3cccc(OCCN4CCCCC4)c3n1)C2=O`, the viability change, negative = cytotoxic in test [1] is -2.74% [at 18.9 µM]. Moreover, in test [2], the activity change, negative = cytotoxicity is 4.87% [at 18.9 µM].
Take `CC(Cc1ccccc1)(NC(=O)CN)c1ccccc1` (stereo not drawn): the Potency result in test [1] and in test [2] was “inactive” in each case.
In the case of `CC12CCC(C(=O)C1=O)C2(C)C` (stereo not drawn), the Potency result in test [1] and in test [2] was “inactive” throughout.
Consider `CC1(C)NC(=O)NC1=O`, for which the Potency entry in test [1] and in test [2] was “inactive” in each case.
On to `CC(=O)OCC(=O)[C@@]1(OC(C)=O)[C@@H](C)C[C@H]2[C@@H]3C[C@H](F)C4=CC(=O)C=C[C@]4(C)[C@@]3(F)[C@@H](O)C[C@@]21C`, for which the Potency entry in test [1] and in test [2] was “inactive” throughout.
Regarding `O=C1CCCc2ccccc21`, the Potency entry in test [1] and in test [2] was “inactive” in each case.
As to `OC[C@H]1O[C@@H](Oc2ccc(O)cc2)[C@H](O)[C@@H](O)[C@@H]1O`, the Potency result in test [1] and in test [2] was “inactive” each time.
Consider `CC(=O)SCc1ccco1`, for which the Potency entry in test [1] and in test [2] was “inactive” throughout.
As for `COCCOC(=O)C1=C(C)NC(C)=C(C(=O)OC/C=C/c2ccccc2)C1c1cccc([N+](=O)[O-])c1` (stereo not drawn), the Potency entry in test [1] and in test [2] was “inactive” throughout.
As to `Nc1c[n+](N2CCOCC2)no1`, the Potency result in test [1] and in test [2] was “inactive” throughout.
For `CCCCCCCCCCCCCC=O`, the viability change, negative = cytotoxic in test [1] is -4.53% [at 8.39 µM]. Moreover, the activity change, negative = cytotoxicity in test [2] was 15.9% [at 8.39 µM].
